# Results reported in PubChem BioAssay AID488984 (The Scripps Research Institute Molecular Screening Center, 2010).
# Unmarked numbers belong to inactive results. The source made the active and inactive calls. Rule as the data show it: active = inhibition above about 55%; inactive = the rest.
# Test system: SARS coronavirus 3C-like protease (3CLpro, nsp5)
# Experiment: blockers of SARS 3CLpro activity – biochemical, fluorescence, set 2, late-stage follow-up (AID 488984)
# Details: recombinant 3CLpro, fluorogenic peptide cleavage; at 100 µM; hits give high values
row,SMILES,inhibition
1,CC(C)(C)NC(=O)C(c1ccsc1)N(C(=O)c1n[nH]c2ccccc12)c1ccc(F)cc1 (centres undefined),15.3%
2,CC(C)(C)NC(=O)C(c1cccnc1)N(C(=O)c1cccc2c1CCCC2)c1ccc(F)cc1 (centres undefined),12%
3,CC(C)(C)NC(=O)C(c1ccsc1)N(C(=O)Cc1cccnc1)c1ccc(C(C)(C)C)cc1 (centres undefined),37.4%
4,CC(C)(C)NC(=O)C(c1ccsc1)N(C(=O)c1cccc2c1CCCC2)c1ccc(OCF)cc1 (centres undefined),12.6%
5,CC(C)c1ccc(N(C(=O)Cc2c[nH]c3ccccc23)C(C(=O)NC(C)(C)C)c2cccnc2)cc1 (centres undefined),3.78%
6,CC(C)(C)NC(=O)C(c1ccsc1)N(C(=O)Cn1cnc2ccccc21)c1ccc(NS(C)(=O)=O)cc1 (centres undefined),38%
7,CC(C)(C)NC(=O)C(c1ccsc1)N(C(=O)Cn1cnc2ccccc21)c1ccc(N)cc1 (centres undefined),12.6%
8,CC(C)C(=O)Nc1ccc(N(C(=O)Cn2cnc3ccccc32)C(C(=O)NC(C)(C)C)c2ccsc2)cc1 (centres undefined),59.8% (active)
9,CC(C)c1ccc(N(C(=O)c2cccc3c2CCCC3)C(C(=O)NC(C)(C)C)c2cccnc2)cc1 (centres undefined),-5.03%
10,CC(C)(C)NC(=O)C(c1ccsc1)N(C(=O)c1n[nH]c2ccccc12)c1ccc(OC(F)F)cc1 (centres undefined),14.3%
11,Cc1nccn1CC(=O)N(c1ccc(NC(=O)C(C)C)cc1)C(C(=O)NC(C)(C)C)c1ccsc1 (centres undefined),7.94%
12,CC(C)(C)NC(=O)C(c1cccnc1)N(C(=O)c1n[nH]c2ccccc12)c1ccc(OC(F)F)cc1 (centres undefined),24.6%
13,CCC(=O)Nc1ccc(N(C(=O)Cn2nnc3ccccc32)C(C(=O)NC(C)(C)C)c2ccsc2)cc1 (centres undefined),94.2% (active)
14,CC(C)C(=O)Nc1ccc(N(C(=O)Cn2nnc3ccccc32)C(C(=O)NC(C)(C)C)c2ccsc2)cc1 (centres undefined),96.7% (active)
15,CC(C)(C)NC(=O)C(c1cccnc1)N(C(=O)c1ccc(C#N)cc1)c1ccc(F)cc1 (centres undefined),-13.5%
16,CC(C)(C)NC(=O)C(c1ccsc1)N(C(=O)c1ccco1)c1ccc(F)cc1 (centres undefined),11.2%
17,CC(C)(C)NC(=O)C(c1cccnc1)N(C(=O)c1ccco1)C1CC1 (centres undefined),-1.64%

row,SMILES,inhibition
1,CC(C)(C)NC(=O)C(c1ccsc1)N(C(=O)c1ccco1)c1ccc(C(C)(C)C)cc1 (centres undefined),19.5%
2,CC(C)(C)NC(=O)C(c1ccsc1)N(C(=O)c1n[nH]c2ccccc12)C1CC1 (centres undefined),13%
3,CC(C)(C)NC(=O)C(c1ccsc1)N(C(=O)c1ccc(C#N)cc1)c1ccc(C(C)(C)C)cc1 (centres undefined),22.7%
4,CC(C)(C)NC(=O)C(c1cccnc1)N(C(=O)Cc1c[nH]c2ccccc12)c1ccc(F)cc1 (centres undefined),5.7%
5,CC(C)(C)NC(=O)C(c1ccsc1)N(C(=O)c1ccc(C#N)cc1)c1ccc(F)cc1 (centres undefined),17.4%
6,CC(C)c1ccc(N(C(=O)c2n[nH]c3ccccc23)C(C(=O)NC(C)(C)C)c2ccsc2)cc1 (centres undefined),7.3%
7,Cc1nc2ccccc2n1CC(=O)N(c1ccc(N)cc1)C(C(=O)NC(C)(C)C)c1ccsc1 (centres undefined),1.01%
8,CC(C)(C)NC(=O)C(c1cccnc1)N(C(=O)c1ccc(C#N)cc1)c1ccc(OCF)cc1 (centres undefined),-7.47%
9,CC(C)(C)NC(=O)C(c1ccsc1)N(C(=O)Cc1cccnc1)c1ccc(OCF)cc1 (centres undefined),56.1% (active)
10,CC(=O)Nc1ccc(N(C(=O)Cn2nnc3ccccc32)C(C(=O)NC(C)(C)C)c2ccsc2)cc1 (centres undefined),94.8% (active)
11,CC(C)(C)NC(=O)C(c1ccsc1)N(C(=O)Cc1cccnc1)c1ccc(F)cc1 (centres undefined),19%
12,CC(C)c1ccc(N(C(=O)c2ccc(C#N)cc2)C(C(=O)NC(C)(C)C)c2cccnc2)cc1 (centres undefined),-3.85%
13,CC(C)(C)NC(=O)C(c1cccnc1)N(C(=O)c1n[nH]c2ccccc12)c1ccc(C(C)(C)C)cc1 (centres undefined),20.6%
14,CC(C)(C)NC(=O)C(c1cccnc1)N(C(=O)c1ccco1)c1ccc(C(C)(C)C)cc1 (centres undefined),102% (active)
15,CC(C)(C)NC(=O)C(c1ccsc1)N(C(=O)c1ccc(C(F)(F)F)nc1)c1ccc(F)cc1 (centres undefined),9.21%
16,CC(C)c1ccc(N(C(=O)c2ccc(C(F)(F)F)nc2)C(C(=O)NC(C)(C)C)c2cccnc2)cc1 (centres undefined),-15.3%
17,CC(C)(C)NC(=O)C(c1ccsc1)N(C(=O)Cn1nnc2ccccc21)c1ccc(NS(C)(=O)=O)cc1 (centres undefined),89.5% (active)
